{
  "source": "PubChem BioAssay (NCATS)",
  "note": "Records with an inconclusive call do not appear. A call without a number means that no potency is given here. The source made the active and inactive calls. Calls come from the whole dose curve; as a rule, active = well fitted inhibition curve with a large enough effect; inconclusive = small, poorly fitted or top-dose-only effect; inactive = flat fitted curve, though single readings scatter.",
  "data": [
    {"system": "Zika virus NS2B-NS3 protease", "experiment": "Primary screen GU AMC qHTS for Zika virus inhibitors (AID 1347154); note: nearly all actives have a fitted effect of over 70% in size", "settings": "Zika NS2B-NS3 unlinked protease, AMC fluorogenic substrate; series mostly up to 54.1 µM", "from_the_text": "Avindra Nath, Ph.D., National Institute of Neurological Disorders and Stroke (NINDS), Bethesda, MD\nRadhakrishnan Padmanabhan, Ph.D., Georgetown University (GU), Washington D.C.\nZika Virus causes congenital defects, including microcephaly and is associated with Guillain-Barre syndrome, eningoencephalitis and myelitis in infected adult. […] Using a target-based approach, we hope to establish a screening paradigm to uncover novel, cell-active NS2B-NS3 protease (Zika Virus) specific inhibitors from NCATS' collection of small molecules using qHTS.\nEarly Translation Branch (ETB)\nNational Center for Advancing Translational Sciences (NCATS), Rockville, MD\nNational Institute of Health (NIH), Bethesda, Maryland\nPadmanabhan lab provided the NS2B hydrophilic domain and NS3 protease domain in a noncovalent complex used for the unlinked assay. Control compound aprotinin is obtained from Thermo Scientific (#78432; Waltham, Massachusetts). NS2B-NS3 AMC substrate (Bz-Nle-Lys-Arg-Arg-AMC; Nle-KRR-AMC) purchased from Bachem (#I-1995; Torrance, CA). Ac-VKTGKR-AMC purchased from Genscript or Bachem, Ac-FAAGKR-AMC purchased from Genscript, Ac-GLVKRR-AMC purchased from Genscript, Ac-LKKR-AMC purchased from Genscript.\nGU AMC unlinked NS2B-NS3 protease qHTS protocol\nBriefly, 3 microL of Zika virus unlinked NS2B-NS3 protease (25 nM for linked final concentration), in assay buffer (10 mM Tris-HCl pH 8.0 with 0.01% Tween 20) was dispensed into a 1,536-well solid-bottom black plate (Greiner Bio One, Monroe, NC). […] Plates were then read immediately on a ViewLux High-throughput CCD imager (PerkinElmer, Waltham, MA) equipped with standard UV fluorescence optics (340(30) nm excitation, 450(20) nm emission) then incubated (room temperature, protected from light) for 15 minutes (~20% conversion). The change in fluorescence intensity over the 15-minute reaction period was normalized against no-inhibitor and no-enzyme controls and the resulting percent inhibition data were fitted to a 4-parameter Hill equation. Aprotinin was used as the intraplate control.", "values": [
      {"smiles": "CCCCCC(N)=O", "Potency": "inactive"},
      {"smiles": "CC(=O)N[C@@H](Cc1ccc(O)cc1)C(=O)O", "Potency": "inactive"},
      {"smiles": "CCCOC(=O)c1ccc(N)cc1", "Potency": "inactive"},
      {"smiles": "Cc1onc(-c2ccccc2)c1-c1ccc(S(N)(=O)=O)cc1", "Potency": "inactive"},
      {"smiles": "NS(=O)(=O)c1cc(-c2nn[nH]n2)c(NCc2cccs2)cc1Cl", "Potency": "inactive"},
      {"smiles": "O=c1[nH]c(=O)c2ccccc2o1", "Potency": "inactive"},
      {"smiles": "NNc1nnc(NN)c2ccccc12", "Potency": "inactive"},
      {"smiles": "CC(=O)OCC(=O)[C@@]1(O)CC[C@H]2[C@@H]3CCC4=CC(=O)C=C[C@]4(C)[C@@]3(F)[C@@H](O)C[C@@]21C", "Potency": "inactive"},
      {"smiles": "O=C(O)c1ccccc1C(=O)Nc1ccc(S(=O)(=O)Nc2nccs2)cc1", "Potency": "inactive"},
      {"smiles": "CCN1CC(CCN2CCOCC2)C(c2ccccc2)(c2ccccc2)C1=O", "note": "(stereo not given)", "Potency": "inactive"},
      {"smiles": "CCc1cccc(CC)c1NC(=O)CN(CC(=O)O)CC(=O)O", "Potency": "inactive"},
      {"smiles": "O=C(O)c1ccc[n+]([O-])c1", "Potency": "inactive"},
      {"smiles": "Cc1c(C(=O)NCCO)[n+](=O)c2ccccc2n1[O-]", "Potency": "inactive"},
      {"smiles": "O=C(NCCCN1CCOCC1)c1ccc(Cl)cc1", "Potency": "inactive"},
      {"smiles": "CC(=O)Oc1cccc(C)c1", "Potency": "inactive"},
      {"smiles": "CO[C@@]1(NC(=O)C(C(=O)O)c2ccc(O)cc2)C(=O)N2C(C(=O)O)=C(CSc3nnnn3C)CO[C@@H]21", "note": "(stereo not given in full)", "Potency": "inactive"},
      {"smiles": "O=C(CN1CCNCC1)NC1CCCCC1", "Potency": "inactive"},
      {"smiles": "CC(N)CCCC(C)(C)O", "note": "(stereo not given)", "Potency": "inactive"},
      {"smiles": "CCC(C)(CN(C)C)OC(=O)c1ccccc1", "note": "(stereo not given)", "Potency": "inactive"},
      {"smiles": "CCCNC(C)C(=O)Nc1c(C)csc1C(=O)OC", "note": "(stereo not given)", "Potency": "inactive"},
      {"smiles": "CCN(CC)C(=O)c1cccc(C)c1", "Potency": "inactive"},
      {"smiles": "CCOc1cc(NC(C)=O)ccc1C(=O)OC", "Potency": "inactive"},
      {"smiles": "CCCCCCCCCCCCCCCCCCO", "Potency": "inactive"},
      {"smiles": "CC(C)(C)NCC(O)COc1cccc2c1CCC(=O)N2", "note": "(stereo not given)", "Potency": "inactive"},
      {"smiles": "CC(=O)Oc1cccc(O)c1", "Potency": "inactive"},
      {"smiles": "CC(C)NC[C@@H](O)COc1ccc(CC(N)=O)cc1", "Potency": "inactive"},
      {"smiles": "CCCCCCCCCCC(CO)CCCCCCCC", "note": "(stereo not given)", "Potency": "inactive"},
      {"smiles": "CCOC(N)=O", "Potency": "inactive"},
      {"smiles": "CCOC(=O)OC(C)OC(=O)[C@@H]1N2C(=O)[C@@H](NC(=O)[C@H](N)c3ccccc3)[C@H]2SC1(C)C", "note": "(stereo not given in full)", "Potency": "inactive"},
      {"smiles": "COc1ccc(NS(=O)(=O)c2ccc(N)cc2)nn1", "Potency": "inactive"},
      {"smiles": "COc1ccc(C(=O)NCc2ccc(OCCN(C)C)cc2)cc1OC", "Potency": "inactive"},
      {"smiles": "Cc1ccc(S(=O)(=O)NC(=O)NC2CCCCC2)cc1", "Potency": "inactive"},
      {"smiles": "C[N+](C)(C)CC[N+]1(C)Cc2c(Cl)c(Cl)c(Cl)c(Cl)c2C1", "Potency": "inactive"},
      {"smiles": "CCN(CC)CCc1nc(-c2ccccc2)no1", "Potency": "inactive"},
      {"smiles": "Nc1ncnc2c1ncn2[C@@H]1O[C@H](COP(=O)(O)O)[C@@H](O)[C@H]1O", "Potency": "inactive"},
      {"smiles": "CCCCCCCC(=O)OCC(O)CO", "note": "(stereo not given)", "Potency": "inactive"},
      {"smiles": "CCCCCCCCCCCCCCCCN", "Potency": "inactive"},
      {"smiles": "C=CCSCC1Nc2cc(Cl)c(S(N)(=O)=O)cc2S(=O)(=O)N1", "note": "(stereo not given)", "Potency": "inactive"},
      {"smiles": "CCCC(O)C(CC)CO", "note": "(stereo not given)", "Potency": "inactive"},
      {"smiles": "C[C@H]1COc2c(C3(N)CC3)c(F)cc3c(=O)c(C(=O)O)cn1c23", "Potency": "inactive"}
    ]}
  ]
}
